CBFb RUNX1 block = inhibitors of human CBF-beta and RUNX1 interaction; AlphaScreen CBFb-His/RUNX1-biotin binding, biochemical; Potency, µM (series often up to 59.8 µM), without a hit: at the highest dose activity, negative = inhibition, actives largely listed as inhibitors; 230,000 tested, under 10 active; AID 1477; active = well fitted curve in the direction sought with a large enough effect; inconclusive = small, poorly fitted or top-dose-only effect, or another doubt; inactive = no such curve, though single readings can be large; an effect the other way counts as inactive or inconclusive; also: % of control where 0% means no effect
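Proteins preincubated together for 20 min at RT before compound addition; 15 min later, nickel and streptavidin beads were added and left 90 min prior to AlphaScreen measurement.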
HTT ATP protect = cytoprotection in Huntington HTT-Q103 PC12 cell model; PC12 HTT-Q103 induced, cytoprotection, ATP luminescence, 40 h; Potency, µM (doses to about 56.4 µM), without a hit: cytoprotection (ATP increase), hits mostly activators; 0.14% of 230,000 active; active = well fitted curve in the direction sought with a large enough effect; inconclusive = small, poorly fitted or top-dose-only effect, or another doubt; inactive = no such curve, though single readings can be large; an effect the other way counts as inactive or inconclusive; also: potency is read from the fitted curve at half-maximal effect; % of control where 0% means no effect; nearly all actives have a fitted effect of over 45% in size
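PC12 cells stably carrying ecdysone-inducible Htt exon 1 (Q103)–GFP were induced with 100 nM tebufenozide (final) alongside library compounds in a dose series. Cytoprotection was scored as retained ATP by ATPlite luminescence.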
JMJD2E inh = inhibitors of human JMJD2E histone demethylase. B2RXH2. JMJD2E catalytic domain, FDH-coupled NADH fluorescence (FDH is formaldehyde dehydrogenase). Potency, µM (top dose mostly 57.1 µM), for the others: at the highest dose activity change, negative = inhibition, actives largely listed as inhibitors. 1.6% of 230,000 active;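 also: potency is read from the fitted curve at half-maximal effect; 0% = wells with enzyme and -100% = buffer wells without enzyme; nearly all actives have a fitted effect of over 50% in size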
Target sequence (B2RXH2 1-337 limits assumed): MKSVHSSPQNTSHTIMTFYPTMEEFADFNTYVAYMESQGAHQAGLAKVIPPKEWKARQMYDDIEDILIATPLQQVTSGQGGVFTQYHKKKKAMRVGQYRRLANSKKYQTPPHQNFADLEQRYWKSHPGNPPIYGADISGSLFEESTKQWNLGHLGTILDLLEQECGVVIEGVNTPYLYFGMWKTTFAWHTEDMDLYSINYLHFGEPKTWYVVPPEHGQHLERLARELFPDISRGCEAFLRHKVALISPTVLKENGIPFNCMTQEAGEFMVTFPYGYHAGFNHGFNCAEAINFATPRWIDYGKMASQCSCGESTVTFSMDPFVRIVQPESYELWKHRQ
HTT aggregate = mutant huntingtin aggregation inhibition | PC12 HttQ103-GFP aggregates, Acumen cytometry, 40 h | Potency, µM (doses to about 46.1 µM), for the others: top-dose activity change, negative = inhibition, hits mostly inhibitors | 1.1% of 220,000 active | AID 1688; active = well fitted curve in the direction sought with a large enough effect; inconclusive = small, poorly fitted or top-dose-only effect, or another doubt; inactive = no such curve, though single readings can be large; an effect the other way counts as inactive or inconclusive; also: potency is read from the fitted curve at half-maximal effect; % is scaled to controls: 0 for no effect and ±100 for the full control effect; nearly all actives have a fitted effect of over 60% in size
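Aggregates are detected as GFP objects 1–25 µm with signal 6 STDEV over background in lysates of induced PC12 cells. These carry Huntingtin exon 1 with 103 glutamines fused to GFP under an ecdysone promoter; compounds titrated.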
ALDH1A1 inh = inhibitors of human aldehyde dehydrogenase 1A1 | AID 1030 | 7.3% of 220,000 active | Potency, µM (top dose mostly 75.3 µM), without a hit: at the top dose activity, negative = inhibition, hits mostly inhibitors | Purified ALDH1A1, NADH fluorescence, propionaldehyde substrate;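 also: potency is read from the fitted curve at half-maximal effect; plate controls were no enzyme wells and a reference inhibitor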
HPGD inh = HPGD (human) dehydrogenase inhibition; P15428; purified HPGD, NADH fluorescence kinetic, PGE2 substrate; Potency, µM, without a hit: at the top dose activity change, negative = inhibition, actives largely listed as inhibitors; 4.3% of 150,000 active; AID 894; also: potency is read from the fitted curve at half-maximal effect; % is scaled to controls: 0 for no effect and ±100 for the full control effect
Target sequence (P15428 whole entry, looked up): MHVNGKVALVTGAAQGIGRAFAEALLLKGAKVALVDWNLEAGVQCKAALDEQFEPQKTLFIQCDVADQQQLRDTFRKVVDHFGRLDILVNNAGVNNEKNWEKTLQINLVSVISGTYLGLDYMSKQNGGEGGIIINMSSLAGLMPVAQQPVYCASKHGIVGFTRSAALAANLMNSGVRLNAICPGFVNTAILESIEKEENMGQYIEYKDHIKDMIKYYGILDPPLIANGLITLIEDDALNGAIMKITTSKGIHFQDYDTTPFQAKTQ
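20 nM HPGD preincubated 15 min at room temperature with compound in 50 mM Tris-HCl pH 8, 0.01% Tween 20. Started with 1 mM NAD+ and 30 uM prostaglandin E2; NADH fluorescence (360/450 nm) read 5 times over 30-s intervals, last minus first.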
* = called active by the depositor; u = inconclusive; x = no result given; [ ] = remark or other dose. This is a sample that favours compounds with a hit; in the whole collection about 9.8% have one here. Unless noted, calls follow the shape of the dose curve; as a rule, active = well fitted inhibition curve with a large enough effect (not every such curve was filed as active); inconclusive = small, poorly fitted or top-dose-only effect, or another doubt; inactive = no such curve, though single readings can be large or run the other way.

SMILES	CBFb RUNX1 block	HTT ATP protect	JMJD2E inh	HTT aggregate	ALDH1A1 inh	HPGD inh
Cc1ccc(C(=O)OCC(=O)NCCN2C(=O)CSC2=O)cc1	-6.6%	15.9%[10 µM]	-8.9%	u	-4.1%	-2.8%
Cc1ccccc1C(=O)Nc1sc(C)c(C)c1C(=O)c1ccccc1	-21.3%	-1.5%	2.7%	13.6%	u	31.6µM*
Cc1ccc(/C=C2/NC(=O)N(Cc3ccc(Br)cc3)C2=O)o1	-8.0%	7.5%[10 µM]	u	20.9%	12.6µM*	u
O=C(CC1SC2=NCCN2C1=O)Nc1ccc(Br)cc1 (centres undefined)	1.0%	19.6%[10 µM]	5.7%	-17.3%	3.1%	-2.7%
CC1(C)CCc2c([nH]c3ccccc3c2=O)O1	16.8%	-59.7%	7.7%	-7.2%	4.3%	x
Fc1cccc(Cc2noc(CN3CCCN(C4Cc5ccccc5C4)CC3)n2)c1	5.1%	-0.2%[10 µM]	u	-24.3%[9.22 µM]	3.55µM*	x
CCOC(=O)c1c(C)c(C(=O)N2CCc3ccccc3C2)c(C)n1CC	-12.9%	2.4%	-1.5%	-7.3%	u	4.47µM*
CN(C(=O)CSc1nnc2ccccn12)C1CCS(=O)(=O)C1 (centres undefined)	0.9%	-4.5%	u	2.6%	-14.6%	-16.1%
COCc1cc(C)nc2sc(C(=O)N3CCCCC3)c(N)c12	3.1%	-5.7%	u	-10.0%	17.8µM*	0.251µM*
Cc1cc(=O)[nH]c(SCc2nc3ccccc3n2Cc2ccccc2)n1	-21.2%	-15.4%	u	22.5%	0.8%	28.2µM*
O=C(c1cc(-c2ccc(Cl)c(Cl)c2)on1)N1CCN(c2ccccc2)CC1	1.6%	-14.1%	-1.5%	10.5%	3.7%	-3.9%
CCOCCCNC(=O)/C(C#N)=C/c1ccc(-c2ccc(S(=O)(=O)N3CCOCC3)cc2)o1	-12.3%	x	u	1.0%	u	u
CC(C)CCNC(=O)c1ccc(CSCc2cccc(F)c2)o1	4.1%	-23.9%	-0.4%	2.4%[9.22 µM]	u	14.1µM*
C=CCNc1nc(-c2sc(NC(C)=O)nc2C)cs1	-9.0%	-33.8%	u	12.6µM*	u	u
COCCCN1CN(Cc2ccccc2)CNC1=S	-1.3%	20.4%[10 µM]	-1.7%	10.8%	8.91µM*	-7.2%
C/C(=C\c1ccccc1)C(=O)N1CCN(c2cccc(C(F)(F)F)c2)CC1	-1.0%	39.7%[10 µM]	-10.2%	-3.9%	5.3%	25.1µM*
CC1Cc2ccccc2N1C(=O)CO/N=C/c1ccccc1OC(F)F (centres undefined)	6.2%	2.6%[1.9 µM]	-1.1%	6.8%	u	-18.2%
CCS(=O)(=O)N1CCC(C(=O)N2CCc3ccccc3C2)CC1	4.9%	-29.2%	-2.0%	u	-10.8%	x
O=C(NC1CCCC1)c1nc2c(nnn2Cc2cccc(Cl)c2)c(=O)[nH]1	-6.7%	-17.2%	5.5%	-9.2%	-3.8%	2.51µM*
COc1cc(NC(=O)c2cc3c(C)nc4ccccc4c3o2)cc(OC)c1OC	-12.4%	-4.3%	-6.9%	u	11.1%	-11.0%
COc1ccc(/C=N/NS(=O)(=O)c2ccc(F)cc2)cc1COc1cc(F)ccc1[N+](=O)[O-]	6.9%	x	u	27.1%	35.5µM*	x
COc1ccc(OC)c(C2SCCN2S(C)(=O)=O)c1 (centres undefined)	0.5%	20.1%	4.4%	0.0%	-4.8%	-9.0%
CN=C(c1ccc([N+](=O)[O-])cc1)N1CCCCC1	5.3%	x	6.4%	6.9%	8.8%	x
Cc1ccc(Cn2ncc(C)c2N)o1	4.8%	7.1%[10 µM]	4.9%	-8.4%[9.22 µM]	8.5%	x
c1ccc2c(c1)CC1(CCCC1)n1nnnc1-2	-2.4%	-9.5%[0.074 µM]	10.8%	2.3%	12.6µM*	x
SMILES	CBFb RUNX1 block	HTT ATP protect	JMJD2E inh	HTT aggregate	ALDH1A1 inh	HPGD inh
COc1ccccc1NC(=O)CCC(=O)c1ccc(-c2ccccc2)cc1	24.9%	13.2%[10 µM]	-10.2%	6.7%	-7.2%	17.8µM*
Cc1sc2nc(CN3CCOCC3)nc(NS(=O)(=O)c3ccc4c(c3)OCCO4)c2c1C	7.1%	-6.0%	-5.4%	-9.1%	1.26µM*	-1.4%
Cc1cnc(C(=O)OCC(=O)N2c3ccccc3NC(=O)C2(C)C)cn1	0.2%	-2.8%	5.6%	-3.8%	6.6%	-7.4%
COc1ccc(C(=O)Nc2ccc(Cl)cc2C(=O)NCCN2CCOCC2)cc1	0.6%	-21.1%	-1.6%	-17.2%	u	-11.9%
Cc1ccc(SCCNC(=O)c2ccccc2C)cc1	5.3%	0.3%	-4.6%	8.1%	4.7%	15.8µM*
Cc1ccc(C)n1-c1cccc(NC(=O)c2ccccc2)c1	-0.7%	8.3%[0.074 µM]	-2.6%	17.7%	12.3%	-10.3%
COC(=O)c1cc(C(=O)OC)cc(-n2c(C)cc(C(=O)COC(=O)CNS(=O)(=O)c3ccc(C)cc3)c2C)c1	-14.3%	0.1%[10 µM]	u	4.4%	u	-12.2%
CC1(C)C(=O)C2(CCCC2)C(=O)OC1c1ccco1 (centres undefined)	2.1%	6.5%[0.074 µM]	5.4%	-2.5%	22.4µM*	-12.0%
O=C(COC(=O)c1c(Cl)cccc1Cl)NC1CCCCC1	-4.0%	-14.6%	1.2%	7.5%	0.2%	x
Cc1sc2nc(SCC(=O)N(C)C)[nH]c(=O)c2c1C	6.9%	-25.9%[0.074 µM]	-0.3%	-1.7%	-2.0%	-29.2%
COc1ccc(N2C(=O)CC(Sc3nnc(-c4ccccc4F)n3C)C2=O)cc1 (centres undefined)	-5.4%	-5.5%	u	u	1.78µM*	x
CCOc1ccccc1NC(=O)CSc1ccc([N+](=O)[O-])cc1	-11.7%	-21.3%	-3.6%	22.3%	20µM*	x
COc1ccc(/C=N/N=C2\SC(CC(=O)O)C(=O)N2c2ccccc2)c(OC)c1 (centres undefined)	1.2%	x	-11.8%	-3.2%	20µM*	-17.5%
CC12CCC(c3c(C(=O)Nc4nccs4)nn(-c4ccccc4)c31)C2(C)C (centres undefined)	6.7%	-2.6%	-23.8%	-3.9%	3.98µM*	-21.2%
O=C(CN1C(=O)S/C(=C\c2ccc(Cl)cc2)C1=O)NNC(=O)c1ccccc1O	-15.1%	34.1%[10 µM]	17.8µM*	-17.1%	20.1%	-9.3%
CCN(CC)S(=O)(=O)c1ccc(N/N=C/c2ccc(O)cc2)nc1	-0.4%	1.7%[10 µM]	u	u	u	x
O=C1CCC([N+](=O)[O-])C(c2cccc([N+](=O)[O-])c2)N1 (centres undefined)	-5.6%	-21.0%	3.7%	-8.9%	-6.2%	x
COC(=O)N1[C@H](Cc2ccccc2)C=C[C@]1(C)C(=O)NCc1ccc(N(C)C)cc1	-13.3%	21.2%	-9.8%	x	u	-8.0%
COc1ccc(C(=O)NC(=S)Nc2ccc3oc(=O)ccc3c2)cc1OC	11.8%	4.4%[10 µM]	-11.2%	4.2%	5.0%	2.0%
CCOC(=O)c1c(C)oc2c1c(CN1CCN(CCO)CC1)c(O)c1ccccc12	5.4%	-26.1%	u	17.0%	0.355µM*	x
COc1ccccc1NS(=O)(=O)c1cc(N)ccc1N1CCCCC1	-24.4%	-26.9%	u	-2.5%	3.16µM*	x
CCCc1[nH][nH]c(=O)c1C(c1ccc(Br)cc1)C(C#N)C#N (centres undefined)	8.1%	5.3%[10 µM]	-15.9%	-0.6%	u	20µM*
CCCS(=O)(=O)N1CCN(Cc2ccccc2[N+](=O)[O-])CC1	-1.1%	x	u	x	8.91µM*	x

High-throughput results: PubChem BioAssay, National Center for Advancing Translational Sciences (NCATS)
